Laboratory results: PubChem BioAssay
Active and inactive are the calls of the source.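 Rule for the calls, unless noted: active = compounds whose cell count with miR-34 switched on is under 0.7 times the count with it off; inactive = the rest.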

Key:
[1] = viability loss with induced miR-34 in A549 – imaging, A549 dox-inducible miR-34, nuclei and caspase counts, primary screen (AID 1347080); settings: A549 miR-34 inducible, Hoechst nuclei count, 48 h
[2] = chitosan synthesis blockers in C. neoformans – flow cytometry, Cibacron Brilliant Red staining (AID 1347148; call rule not given here;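 note: compound exposure lasted three days at 37 degrees C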); settings: Cryptococcus neoformans chitosan, stronger effect = lower value; at 10 µM unless noted
[3] = stronger effect = lower value, cell number ratio, induced over uninduced
[4] = measured here: relative caspase fold change +Dox/-Dox
[5] = measured here: total cells with miR-34 induction, stronger effect = lower value
[6] = measured here: total cells without miR-34 induction

| SMILES | fold change [1, 3] | fold change [1, 4] | cell count [1, 5] | cell count [1, 6] | fold change ([1]; stronger effect = lower value) | fold fluorescence [2] |
| --- | --- | --- | --- | --- | --- | --- |
| CCCCC/C=C\C/C=C\C/C=C\C/C=C\CCCC(=O)Nc1cccc(O)c1 | 0.942 (inactive) | 0.281 | 5390 | 5720 | – | – |
| CN=C(NS(=O)(=O)c1ccc(Cl)cc1)N1CC(c2ccccc2)C(c2ccc(Cl)cc2)=N1 (stereo unspecified) | 0.741 (inactive) | 0.564 | 4700 | 6340 | – | – |
| CCCCC/C=C\C/C=C\C/C=C\C/C=C\CCCC(=O)Nc1cccc([N+](=O)[O-])c1 | 0.95 (inactive) | 0.782 | 5310 | 5590 | – | – |
| C=C(C)[C@@H]1CCC(C)=C[C@H]1c1c(O)cc(O)cc1CCCCC | 0.914 (inactive) | 1.35 | 5030 | 5500 | – | – |
| CCCCCCCCCCCCCCCCSP(=O)([O-])OCC[N+](C)(C)C | 0.933 (inactive) | 0.479 | 5080 | 5450 | – | – |
| CCCCC/C=C\C/C=C\C/C=C\C/C=C\CCCC(=O)NCCCC(=O)O | 0.955 (inactive) | 1.25 | 5500 | 5760 | – | – |
| c1cc2ccc(N3CCNCC3)cc2cn1 | 0.985 (inactive) | 0.763 | 5520 | 5610 | – | – |
| CCCCC/C=C\C/C=C\C/C=C\C/C=C\CCCC(=O)O[C@H](COC(=O)CCCCCCCCCCCCCCCCC)COP(=O)([O-])OCC[N+](C)(C)C | 0.924 (inactive) | 0.766 | 5220 | 5650 | – | – |
| C[C@@H]1CC([C@H](O)CC2CC(=O)NC(=O)C2)C(=O)[C@@H](C)C1 (stereo partly specified) | – | 1.96 | 1800 | 1780 | 1.01 (inactive) | – |
| CCCCC/C=C\C/C=C\C/C=C\C/C=C\CCCC(=O)N[C@H](C)COP(=O)(O)O | 1.03 (inactive) | 0.754 | 5610 | 5460 | – | – |
| CCCCC/C=C\C/C=C\C/C=C\C/C=C\CCCC(=O)NC(CO)CO | 0.961 (inactive) | 0.877 | 5640 | 5870 | – | – |
| CCCCC/C=C\C/C=C\C/C=C\C/C=C\CCCC(=O)NCCCl | 1.01 (inactive) | 1.15 | 6340 | 6270 | – | – |
| CCNC(=O)[C@H]1O[C@@H](n2cnc3c(N)ncnc32)[C@@H](O)C1O (stereo partly specified) | 0.967 (inactive) | 0.965 | 6150 | 6360 | – | – |
| CCCCC/C=C\C/C=C\C/C=C\C/C=C\CCCC(=O)NCCOP(=O)(O)O | 0.994 (inactive) | 0.95 | 5850 | 5880 | – | – |
| C[N+]1(C)[C@@H]2CC(OC(=O)C(CO)c3ccccc3)C[C@H]1[C@@H]1O[C@@H]12 (stereo partly specified) | – | 1.43 | 8500 | 9160 | 0.929 (inactive) | – |
| C=C(C)[C@@H]1CCC(C)=C[C@H]1c1c(C)cc(O)cc1O | 0.943 (inactive) | 0.916 | 5200 | 5510 | – | – |
| COc1ccc2cc(C(C#N)OC(=O)OCC3OC3c3ccccc3)ccc2c1 (stereo unspecified) | 0.914 (inactive) | 0.565 | 5380 | 5890 | – | – |
| CC[C@@]1(O)C(=O)OCc2c1cc1n(c2=O)-c2cc3ccccc3nc2C1 | – | 0.79 | 1320 | 1300 | 1.01 (inactive) | – |
| CCCCC/C=C\C/C=C\C/C=C\C/C=C\CCCC(=O)Nc1ccc(O)cc1C | 1.03 (inactive) | 0.979 | 6030 | 5870 | – | – |
| COc1ccc(/C=C/C(=O)CC(=O)/C=C/c2ccc(OC)c(OC)c2)cc1OC | 0.864 (inactive) | 0.752 | 5430 | 6280 | – | – |
| CC(C)[C@]1(O)[C@@H](OC(=O)c2ccc[nH]2)[C@@]2(O)[C@@]3(C)C[C@]4(O)O[C@@]5([C@H](O)[C@@H](C)CC[C@]35O)[C@@]2(O)C41C | – | 1.12 | 5510 | 5960 | 0.925 (inactive) | – |
| CCCCCCCC/C=C\CCCCCCCC(=O)N[C@H](C)CO | 0.925 (inactive) | 1.87 | 5120 | 5540 | – | – |
| CN1C(=O)[C@]23CC4=CC=C[C@H](O)[C@H]4N2C(=O)[C@@]1(CO)SS3 | – | 1.24 | 657 | 730 | 0.901 (inactive) | – |
| CCCCCCC(=O)O[C@H]1CC[C@H]2[C@@H]3C[C@H](O)C4=CC(=O)CC[C@]4(C)[C@H]3CC[C@]12C | – | 1.11 | 5330 | 5520 | 0.966 (inactive) | – |
| CCCCCCC(=O)O[C@H]1CC[C@H]2[C@@H]3C[C@@H](O)C4=CC(=O)CC[C@]4(C)[C@H]3CC[C@]12C | – | 0.446 | 5500 | 5700 | 0.966 (inactive) | – |
| CCCCC/C=C\C/C=C\C/C=C\C/C=C\CCCC(=O)NCCc1c[nH]c2ccc(O)cc12 | 1 (inactive) | 0.653 | 5660 | 5630 | – | – |
| CCN1C[C@@]2(COC)C3[C@@H](OC)[C@H]4[C@H]1C3([C@@H]1C[C@@]3(O)[C@H](OC(=O)c5ccccc5)[C@@H]1[C@]4(OC(C)=O)[C@@H](O)[C@@H]3OC)[C@H](OC)C[C@H]2O | 0.989 (inactive) | 1.45 | 5730 | 5800 | – | – |
| CCCC(=O)N[C@H]1CCOC1=O | 0.907 (inactive) | 0.504 | 6040 | 6650 | – | – |
| C=C1[C@@H](C)[C@H]2[C@H](Cc3ccccc3)NC(=O)[C@]23OC(=O)/C=C/[C@H](O)CCC[C@@H](C)C/C=C/[C@H]3[C@@H]1O | – | 1.09 | 1220 | 1060 | 1.14 (inactive) | 6.64 [at 104.2 µM] (inactive) |
| COc1ccc(S(=O)(=O)N(CCO)c2ccccc2CN(C)C/C=C/c2ccc(Cl)cc2)cc1 | 1.03 (inactive) | 1.21 | 5240 | 5100 | – | – |
